Vaccinia Venus = inhibitors of vaccinia virus (Venus reporter); Vaccinia virus Venus reporter expression, fluorescence; Potency, µM (highest dose often 36.5 µM), hits mostly inhibitors; actives 0.46% (n = 330,000); AID 720580; calls by dose curve; tested in A549 cells; also: nearly all actives have a fitted effect of over 30% in size
Pf growth 96h = inhibits malaria parasite growth, 96 h | Potency, µM (series often up to 28.7 µM), actives largely listed as inhibitors | AID 504834 | P. falciparum luciferase reporter growth, 96 h | actives 6.9% (n = 320,000)
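P. falciparum expressing integrated firefly luciferase grown in erythrocytes (2% hematocrit, 0.05% parasitemia final) with compounds for 96 hours at 37 C, 5% CO2. Growth inhibition read as loss of luminescence after adding luciferase detection reagent.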
Vaccinia mCherry = vaccinia inhibition (mCherry reporter). Vaccinia virus mCherry reporter infection, fluorescence. Potency, µM (doses to about 36.5 µM), most hits filed as inhibitors. actives 0.63% (n = 310,000); calls by dose curve; tested in A549 cells; also: nearly all actives have a fitted effect of over 35% in size
Pf growth 48h = inhibits P. falciparum growth in the first generation, 48 h; AID 504832; P. falciparum luciferase growth in erythrocytes, 48 h; actives 5.9% (n = 310,000); Potency, µM (highest dose often 28.7 µM), usual class: inhibitors
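Here the parasites carry a stable luciferase gene and grow inside erythrocytes in Albumax-based RPMI medium with compound for one erythrocytic cycle. Activity is scored as loss of luminescent signal.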
AMA1-RON2 inh = inhibitors of Plasmodium falciparum AMA1-RON2 interaction; actives 0.2% (n = 360,000); AlphaScreen AMA1-biotinylated RON2 peptide binding; Potency, µM (titrated, usually from 58.2 µM), most hits filed as inhibitors; also: nearly all actives have a fitted effect of over 45% in size
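AMA1 (3D7) with his tag at 25 nM final met compounds first, then biotinylated RON2 peptide at 25 nM; detection used donor plus acceptor beads, 10 µg/mL apiece, read by AlphaScreen after 30 min at room temperature.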
Numbers stand for hits; – = inactive; ? = inconclusive; · = not tested or not shown; [ ] = remark or other dose. A selection: hits, their analogues and other compounds. The true share with any hit is near 8.7%. Unless noted, calls follow the shape of the dose curve; as a rule, active = well fitted curve in the direction sought with a large enough effect; inconclusive = small, poorly fitted or top-dose-only effect, or another doubt; inactive = no such curve, though single readings can be large; an effect the other way counts as inactive or inconclusive.

SMILES	Vaccinia Venus	Pf growth 96h	Vaccinia mCherry	Pf growth 48h	AMA1-RON2 inh
COc1ccc(-c2c(-c3cc(OC)cc(OC)c3)n(C)c3ccc(-c4ccc5cc[nH]c5c4)cc23)cc1	–	·	–	·	–
Cc1ccc(OCC(=O)NC(C)c2ccccc2)cc1 (configuration not stated)	·	–	·	–	–
CC(C)N1CCc2c(sc(NC(=O)c3ccc(S(=O)(=O)N4CCOCC4)cc3)c2C(N)=O)C1	–	4.1µM	?	?	–
Cc1cc(C)cc(Nc2nc3ccccc3c(=O)[nH]2)c1	–	?	–	?	–
Cc1cc(C)cc(N(C(=O)CNS(=O)(=O)c2ccccc2)C(C(=O)NCc2ccccc2)c2ccc(C)o2)c1 (configuration not stated)	–	–	–	?	–
O=C(NC1CCCCCCC1)c1ccc2c(c1)OCO2	·	–	·	–	–
CC(C)Cn1cnc2c(c(-c3ccccc3)c(-c3ccccc3)n2Cc2ccco2)c1=N	?	2.1µM	?	·	–
Cc1cc(-c2ccc(C)c(S(=O)(=O)N3CCCC(C)C3)c2)on1 (configuration not stated)	–	·	–	·	·
CC1CCN(CC(=O)Nc2ccccc2C#N)CC1	–	·	·	–	–
CCOc1cc2c(cc1OCC)-n1cccc1C(c1ccc(OC)c(O)c1)NC2 (configuration not stated)	–	–	?	2.9µM	–
COCCN1C(=O)/C(=C/c2ccc(OCc3ccc(C(=O)O)cc3)c(OC)c2)SC1=Nc1ccccc1	–	8.3µM	–	12µM	–
Cc1ccc(C)c(NC(=O)Nc2nnc(N(CC(C)C)CC(C)C)s2)c1	–	·	–	·	·
COc1cc2c3c(c1OC)C1(C=CC(=O)C=C1)CC3N(C(=O)CCC(=O)O)CC2 (configuration not stated)	·	–	·	2.1µM	–
C=CCOC(Cn1ccnc1)c1ccc(Cl)cc1Cl (configuration not stated)	·	3.38µM	·	4.15µM	–
OCCn1cnc2c(SCc3ccccc3)ncnc21	–	·	–	·	–
N=c1c2c(-c3ccccc3)c(-c3ccccc3)n(Cc3ccco3)c2ncn1CCCN1CCOCC1	?	–	–	?	–
Brc1ccc(C=C2C=c3ccccc3=C2)cc1	–	·	–	·	·
CC(C)N1CCC(N2CCN(Cc3cnc(-c4ccccc4)s3)CC2CCO)CC1 (configuration not stated)	–	?	–	–	–
Clc1cccc(C2NCc3ccccc3-n3cccc32)c1 (configuration not stated)	–	–	?	?	–
CC(C)C[C@@H](C=O)NC(=O)[C@H](CC(C)C)NC(=O)[C@H](CC(C)C)NC(=O)OCc1ccccc1	–	·	–	·	·
CCc1c(C)[nH]c2ccc(C)cc2c1=O	–	–	–	1.7µM	–
O=c1c2c3nc4ccccc4nc3n(Cc3ccccc3)c2ncn1Cc1ccco1	–	·	–[1.46 µM]	10µM	–
Cc1cc(C)n(C(=O)c2ccc(Cl)c(F)c2F)n1	–	9.3µM	–	–	–
CCOc1cc2c(cc1OCC)-n1cccc1C(c1cccc(OCC)c1O)NC2 (configuration not stated)	–	–	–	15µM	–
CCOC(=O)c1noc2ncn(CC(=O)Nc3ccc(OC)c(Cl)c3)c(=O)c12	–	·	–	·	·
SMILES	Vaccinia Venus	Pf growth 96h	Vaccinia mCherry	Pf growth 48h	AMA1-RON2 inh
CCc1ccc(OCC2c3cc(OC)c(OC)cc3CCN2C(=S)NCCOC)cc1 (configuration not stated)	–	10µM	–	?	–
Cc1ccc2c(c1)c1c3n2CCCN(Cc2ccccc2)C3CCC1 (configuration not stated)	·	·	·	0.93µM	–
COc1ccc(C(=O)N2CCN(Cc3ccc4c(c3)OCO4)CC2)cc1OC	·	9.3µM	·	–	–
Cc1ccc2c(c1)c(=O)c1c3n2CCN(CC#N)C3CC1 (configuration not stated)	–	–	–	–	–
O=c1[nH]c(-c2cccnc2)nc2ccccc12	·	·	·	–	–
CCCCc1c(C)c2cc(C)ccc2[nH]c1=O	·	–	·	·	–
CCOC(=O)c1c(NC(=O)C2C3CCC(O3)C2C(=O)O)sc(C)c1-c1ccc(C)cc1 (configuration not stated)	11µM	–	·	–	–
CCCc1cc(=O)[nH]c(Nc2cc(C)ccc2OC)n1	–	·	–	·	·
COc1cc(OC)c(OC)cc1/C=N/NC(=O)c1cc(-c2cccn2C)n[nH]1	·	?	·	?	–
Cc1ccc(CNC(=O)NCc2noc3ccc(C)cc23)cc1	–	·	–	·	·
CCOc1ccc(-c2nnc(Nc3ccc(OC)c(C(=O)N4CCCCC4)c3)c3ccccc23)cc1	·	1.2µM	·	4.1µM	–
COc1ccc(C(OCC(O)CNC(C)c2ccccc2)c2ccc(OC)cc2)cc1 (configuration not stated)	–	?	?	10µM	–
Clc1ccc(NCc2nnc3n2CCCCC3)cc1	–	·	·	–	–
O=[N+]([O-])c1cccc(-c2cn3nc(-c4ccccc4)c(-c4ccccc4)nc3n2)c1	·	?	·	9.3µM	–
CCOC(=O)c1c(C)n(CC(O)CN(CC)CC)c2cc(Br)c(OC)cc12 (configuration not stated)	–	15µM	–	?	–
Oc1ccc2ccccc2c1N=Nc1ccccc1F	·	?	·	–	10µM
CCOC(=O)c1c(NC(=O)CN2C(=O)NC3(CCCCC3)C2=O)sc(C)c1-c1ccc(C)cc1	–	9.3µM	–	15µM	–
COc1ccc(-c2cc(C(=O)N/N=C/c3ccc(OC)c(COCC(F)(F)C(F)F)c3)c3ccccc3n2)c(OC)c1	–	6.57µM	–	1.47µM	–
CC(C)c1ccc(OCC(=O)Nc2cccc(C(=O)Nc3ccccc3C(=O)O)c2)cc1	–	9.3µM	–	?	–
CC(C)N=C(NS(=O)(=O)c1cccs1)c1ccccc1	·	13.1µM	·	–	–
CCOc1cc2c(cc1OCC)-n1cccc1C(c1cc(OC)ccc1F)NC2 (configuration not stated)	·	2.9µM	·	?	?
O=C(/C=C/c1ccccc1O)c1ccc(Cl)cc1	–	14.7µM	–	–	–
CN(C)c1ccc(C2CCc3ccccc3N2C(=O)c2ccccc2)cc1 (configuration not stated)	–	·	–	·	·
Cc1ccc(C(c2sc3nc(-c4ccco4)nn3c2O)N2CCOCC2)cc1 (configuration not stated)	–	·	–	·	·
CCC[C@H]1COCCS(=O)(=O)N1Cc1ccc(F)cc1	–	·	–	·	·
Cc1ccc(S(=O)(=O)CC(c2ccccc2)N2CCOCC2)cc1 (configuration not stated)	–	9.3µM	–	–	–
COc1ccc(-c2cc(C(=O)N/N=C(\C)c3ccco3)c3ccccc3n2)c(OC)c1	–	13.1µM	?	9.28µM	–
CCOC(=O)c1cnc(-n2nc(C)cc2C)nc1NC(C)c1ccccc1 (configuration not stated)	–	?	–	2.1µM	–

Screens as filed in PubChem.
